Measured values from PubChem BioAssay AID463173 (ICCB-Longwood Screening Facility, Harvard Medical School, 2010).
Among all 52,000 compounds or so, about 4,300 (8.3%) were called active. The sample as a whole holds a higher share of actives than the screen did. Values without a mark were called inactive. Cut-off read from the data, not from the text of the source: active = survival mostly below about 52% (no sharp cut-off); inactive = mostly above about 56%.

Each compound was assayed on DeltatarO mutant (assay: S. aureus survival, RN4220 and DeltatarO strains – OD600, teichoic acid synthesis inhibitors, primary screen (AID 463173)). Conditions: S. aureus RN4220 wild type/DeltatarO growth, OD600, 18 h, active compounds read low, screened at 18.75 µg/mL (by protocol).

| SMILES | survival |
| --- | --- |
| CCn1c2ccccc2c2cc(C3C(C#N)=C(N)Oc4n[nH]c(C(C)C)c43)ccc21 (centres undefined) | 3% (active) |
| COc1ccc(S(=O)(=O)NCC(c2ccc(N(C)C)cc2)N2CCc3ccccc32)cc1 (centres undefined) | 78% |
| CC(C)(SC1CC(=O)N(c2ccccc2)C1=O)C(N)C(=O)O (centres undefined) | 98% |
| COc1cccc(-c2cc(C(=O)Nc3cc(C)nn3-c3ccccc3)no2)c1 | 74% |
| CCCCCSc1ncnc2c1sc1nc(N3CCOCC3)c3c(c12)CCCC3 | 69% |
| CCC(CC)C(=O)Nc1ccccc1C(=O)OCc1cc(=O)n2nc(C3CCCCC3)sc2n1 | 92% |
| COC(=O)c1c(NC(=O)c2nc(SCc3ccc(F)cc3)ncc2Cl)sc2c1CCCC2 | 47% |
| O=C(CSc1ncc2c(n1)-c1cc(Cl)ccc1N(Cc1ccccc1)S2(=O)=O)NCCc1ccccc1 | 89% |
| CCOC(=O)c1ccc(-n2c(-c3ccc(C)cc3)c(C)n3c4c(=O)n(C)c(=O)n(C)c4nc23)cc1 | 75% |
| Cc1ccc(NC(=O)c2nc(S(C)(=O)=O)ncc2N(Cc2ccco2)Cc2cccs2)c(C)c1 | 38% (active) |
| COc1ccccc1-c1cc(C(F)(F)F)nc(S(=O)(=O)CCCC(=O)Nc2cc(Br)ccc2O)n1 | 45% (active) |
| COc1ccc(C(C)=O)cc1CSc1nc(Nc2ccc(F)c(F)c2)c2ccccc2n1 | 25% (active) |
| Cc1nc(-c2ccc(S(=O)(=O)N(C)Cc3ccccc3)cc2)co1 | 95% |
| O=C(CSC1=NC2CCCCC2N1)N1CCOCC1 (centres undefined) | 83% |
| Cc1ccc(S(=O)(=O)c2nc(-c3ccco3)oc2SC(C)c2ccccc2)cc1 (centres undefined) | 45% (active) |
| Cc1ccc(OCC(=O)Nc2ccc3c(c2)sc(=O)n3C)cc1 | 110% |
| Cc1cccc(NC(=O)CSc2nc3n[nH]c(C)c3c(=N)n2-c2cccc(Cl)c2)c1 | 55% |
| FC(F)(F)c1cccc(Nc2c3c(nc4ccc(Cl)cc24)CCC3)c1 | 9% (active) |
| CCOc1ccc(Sc2cc(C(=O)NC(C)c3ccccc3)c3ccccc3n2)cc1 (centres undefined) | 75% |
| O=C(O)c1c2c(nc3ccc(F)cc13)CCCC2 | 89% |
| CCN(CC)S(=O)(=O)c1nnc(NC(=O)COc2ccccc2)s1 | 100% |
| CCOC(=O)c1c(C)[nH]c(C)c1S(=O)(=O)N1CCC(C(=O)Nc2ccc(OCC)cc2)CC1 | -1% (active) |
| COc1cc(OC)c(NC(=O)CCc2nc(C3=CCN(Cc4cccc(Cl)c4)CC3)no2)cc1Cl | 75% |

| SMILES | survival |
| --- | --- |
| Cc1nn(C)cc1CN(C)C(=O)c1cc(-c2ccccc2)nc2ccc(Br)cc12 | 67% |
| CCCCc1ccc(NC(=O)CSc2nc3ccccc3nc2N2CCOCC2)cc1 | 30% (active) |
| Fc1ccccc1N1CCN(c2nnc(C(F)(F)F)c3nnn(Cc4ccccc4)c23)CC1 | 78% |
| O=S(=O)(Nc1ccc(-c2ccc(N3CCCC3)nn2)cc1)c1cc(F)ccc1F | 96% |
| CCc1nn(CCCC(=O)NCc2ccc(OC(C)C)cc2)c(=O)c2cc3occc3n12 | 77% |
| CC(C)(C)OC(=O)N1CC=C2C(C#N)=C(N)C(C#N)(C#N)C(c3ccc4c(c3)OCO4)C2C1 (centres undefined) | 35% (active) |
| COc1ccc(-c2csc3nc(-c4ccc(C)cc4)oc(=O)c23)cc1OC | 63% |
| Cc1cccc(NC(=O)c2sc3nc(-c4cc5ccc(O)cc5oc4=O)[nH]c(=O)c3c2C)c1 | 46% |
| CCOC(=O)C1CCCN(C(=O)c2ccc(OCC)cc2)C1 (centres undefined) | 77% |
| CCOC(=O)c1ccc(Nc2nc3ccc(C(=O)c4ccccc4)cc3n3c(C)nnc23)cc1 | 109% |
| Cc1cccc(OCC(=O)Nc2nnc(S(=O)(=O)N3CCc4ccccc43)s2)c1 | 16% (active) |
| COCCCNC(=O)c1sc2nc3n(c(=O)c2c1C)CCC3 | 91% |
| COc1cccc(OCCCCn2c(-c3ccc(Cl)cc3)nc3ccccc3c2=O)c1 | 62% |
| Cc1ccccc1-c1nc(NC(=O)CSc2ncnc3sc4c(c23)CCCC4)ns1 | 92% |
| CCN(C(=O)c1oc2ccc(S(=O)(=O)N3CCCCCC3)cc2c1C)c1ccccc1 | 124% |
| CCOc1ccc2c(c1)c(=O)c(C(=O)c1ccc3c(c1)OCO3)cn2Cc1ccc(F)cc1 | 98% |
| Cc1cccc(OCC(=O)N(Cc2cccs2)c2ccc(Cl)cc2)c1C | 61% |
| Cc1ccc(C(=O)N2CCCn3c2nc2ccccc23)cc1 | 70% |
| Cn1c(SCC(=O)N2c3ccccc3Sc3ccccc32)nnc1-c1ccco1 | 77% |
| CCc1cccc(C)c1NC(=O)CN1CCN(Cc2ccccc2Cl)S1(=O)=O | 126% |
| CCCCC(=O)Oc1ccc2oc(-c3ccc(OC)cc3)cc(=O)c2c1 | 30% (active) |
| CCOc1cccc2sc(N3CCN(C(=O)C(C)(C)C)CC3)nc12 | 77% |
| Cc1cc(C)cc(Oc2c(C(F)(F)F)oc3cc(OCC(=O)NC4CCCCC4)ccc3c2=O)c1 | 110% |

| SMILES | survival |
| --- | --- |
| COc1ccc(CCN2C(=O)CN(C3CCCCCC3)C(=O)C2c2ccc(Cl)cc2)cc1OC (centres undefined) | 81% |
| COc1ccc(-c2cn3cccnc3n2)cc1NC(=O)c1cc(C)cc(C)c1 | 61% |
| Cc1ccc(NC(=O)N2CCc3c(sc4c3CCCC4)C2c2ccccc2)cc1F (centres undefined) | 102% |
| Cc1ccc(NC(=O)CSc2nc(C)c(Cc3ccccc3)c(=O)[nH]2)cc1 | 48% |
| COc1ccc(CNC(=O)CCc2c(C)nn(-c3ccc(N4CCOCC4)nn3)c2C)c(OC)c1 | 85% |
| CCc1ccccc1NC(=O)CC(c1ccc(F)cc1)N1Cc2ccccc2C1=O (centres undefined) | 117% |
| Cc1nn(CCC(=O)NCc2ccc(N(C)C)cc2)c(=O)c2nn(-c3ccccc3)c(C)c12 | 95% |
| O=c1c2oc3ccccc3c2n(Cc2ccc(Cl)cc2)c(=O)n1Cc1ccc2c(c1)OCO2 | 66% |
| CCOc1ccc(CNCCNC(=O)c2nonc2N)cc1 | 84% |
| CCc1ccc(C(c2ccccc2)c2c[nH]c3ccc(C)cc23)s1 (centres undefined) | 69% |
| CCOC(=O)c1ccc(NC(=O)Cn2nc(C)c3nn(-c4ccc(Cl)cc4)c(C)c3c2=O)cc1 | 102% |
| c1ccc(CNc2nc3c(-c4ccccc4)nnn3c3ccccc23)cc1 | 75% |
| CCCCc1c(C(=O)O)cccc1C(=O)O | 103% |
| COC(C(=O)Nc1ccc2c(c1)OCCO2)c1ccccc1 (centres undefined) | 87% |
| O=C(Nc1nc2ccc(F)cc2s1)c1nc(SCc2ccccc2F)ncc1Cl | 48% |
| Cc1nn(S(=O)(=O)c2ccc(F)cc2)c(C)c1S(=O)(=O)N1CCC(C)CC1 | -1% (active) |
| CCCN(CCC)CC(O)Cn1cc(/C=C/C(=O)c2ccc(OCC)cc2)c2ccccc21 (centres undefined) | 11% (active) |
| COc1ccc2c(c1)c1c(c(=O)n(CCc3ccccc3)c(=O)n1Cc1ccc(F)cc1)n2C | 6% (active) |
| COc1ccc(NC(=O)c2[nH]nc3c2CSc2ccccc2-3)c(OC)c1 | 49% |
| CC(C)CCNC(=O)c1ccc2c(c1)N(Cc1cccc(Cl)c1)C(=O)c1ccccc1S2 | 83% |
| COc1ccc(S(=O)(=O)C(C)(C)C)cc1 | 78% |
| CCOC(=O)c1c(-c2ccc(C)cc2)csc1NC(=O)c1cc(=O)c2cc(C)ccc2o1 | 42% (active) |
| CC(C)c1ccc(NC(=O)c2ccc(F)c(S(=O)(=O)N3CCc4ccccc43)c2)cc1 | 83% |

| SMILES | survival |
| --- | --- |
| O=C(/C=C/c1ccccc1)N1CCCC1=O | 94% |
| O=C(Cn1nnc(-c2ccccc2NC(=O)c2cnccn2)n1)Nc1ccc2c(c1)OCCO2 | 105% |
| Cc1ccc(-c2nc(S(=O)(=O)c3ccc(C)cc3)c(N3CCCCCC3)o2)cc1 | 70% |
| CC1CCCCN1C(=O)c1cc(-c2ccc(Br)cc2)on1 (centres undefined) | 66% |
| Cc1[nH]c(=O)[nH]c(=O)c1NC(=O)c1ccccc1 | 88% |
| COC(=O)c1sc(N2C(=O)c3oc4ccccc4c(=O)c3C2c2ccc(O)cc2)nc1C (centres undefined) | 121% |
| O=C(/C=C/c1ccccc1)Nc1ccccc1N1CCN(c2ccccc2)CC1 | 106% |
| CCn1c(=O)c2cc(C(=O)Nc3cc(F)ccc3F)sc2c2ccccc21 | 96% |
| COc1cc(NS(=O)(=O)c2ccc(NC(=O)c3ccc(C(C)=O)cc3)cc2)nc(OC)n1 | 87% |
| Cc1oc2c(c1C(=O)Nc1ccc(OC(F)(F)F)cc1)C1=NCCN1C=N2 | 80% |
| O=C(C1COc2cc(S(=O)(=O)Nc3ccc(Cl)cc3)ccc2O1)N1CCCC1 (centres undefined) | 71% |
| O=C(Nc1ccc(Cl)c(-c2nc3ccccc3o2)c1)c1cccc2c(Cl)cccc12 | 84% |
| Cc1cc(-c2nc3ncccc3o2)ccc1NC(=O)COc1cc(C)c(Cl)c(C)c1 | 65% |
| Cc1cc2c(=O)c(C(=O)c3ccncc3)cn(CC(=O)Nc3cccc(C)c3C)c2cc1C | 94% |
| CCc1ccc2oc(C(=O)N(Cc3ccc(N(C)C)cc3)Cc3ccco3)c(C)c2c1 | 71% |
| CCOC(=O)c1sc2nc(C)n(CC(=O)Nc3cccc(Cl)c3)c(=O)c2c1C | 71% |
| Cc1c(Cl)cccc1N1CC(c2nc3ccccc3n2Cc2ccccc2F)CC1=O (centres undefined) | 41% |
| CCOC(=O)c1cc(-c2ccc(F)cc2)n(CCC(=O)Nc2cc(OC)cc(OC)c2)c1C | 71% |
| Cc1ccc(NC(=O)C2CCCN(S(=O)(=O)c3ccc4c(c3)oc(=O)n4C)C2)cc1Cl (centres undefined) | 76% |
| CC(C)c1ccc2oc(-c3cc(NC(=O)c4cccs4)ccc3Cl)nc2c1 | 16% (active) |
